High-throughput results (PubChem BioAssay)
TrxR1 inh – blocks rat thioredoxin reductase 1 | O89049 | recombinant rTrxR1, NADPH fluorescence consumption, selenite substrate | Potency, µM (series often up to 114 µM), for inactives: at the highest dose activity change, negative = inhibition, actives largely listed as inhibitors | hit rate 1% among 390,000 | AID 588453; also: potency is read from the fitted curve at half-maximal effect; nearly all actives have a fitted effect of over 65% in size
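Rat TrxR1 (90 nM in the dispensed reagent) was pre-reduced with 400 uM NADPH for 5 min at room temperature, then incubated with compound for 15 min. After 400 uM selenite was added, NADPH fluorescence (Ex 340/Em 450 nm) was followed for 8 min.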
Coupling enz – counter-screen for Giardia aldolase inhibitors: coupling enzyme system. activity change, negative = inhibition, % at 58.2 µM, hits read low. hit rate 0.67% among 290,000. coupling enzyme system counterscreen, AmpLite Red fluorescence; in the data active = activity change below about -30%
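Final compound at 57.5 uM, incubated 10 min at RT with coupling enzyme reagent (glyceraldehyde-3-phosphate), then 20 min with substrate and AmpLite Red detection. Fluorescence read at 525/598 nm; tests interference with the coupling assay, not aldolase inhibition.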
TrxR1 substrate – is turned over as a substrate by rat TrxR1 | O89049 | AID 588456 | hit rate 0.01% among 390,000 | purified TrxR1 substrate turnover, NADPH consumption readout | Potency, µM (top dose mostly 114 µM), for inactives: at the top dose activity change, negative = substrate turnover; also: potency is read from the fitted curve at half-maximal effect; nearly all actives have a fitted effect of over 50% in size
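Rat TrxR1, dispensed at 90 nM, was prereduced with 400 uM NADPH (final) for 5 min at ~22 deg C, then incubated with compound 15 min before 400 uM selenite. A first-read NADPH fluorescence drop versus no-compound background flagged substrates.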
Eya2 inh – Eya2 (human) phosphatase inhibition. O00167. recombinant Eya2, OMFP fluorescence dephosphorylation (OMFP is methylfluorescein phosphate). Potency, µM (top dose mostly 76.9 µM), for the others: top-dose activity, negative = inhibition, usual class: inhibitors. hit rate 0.006% among 330,000; also: potency is read from the fitted curve at half-maximal effect
Target sequence (O00167 whole entry, looked up): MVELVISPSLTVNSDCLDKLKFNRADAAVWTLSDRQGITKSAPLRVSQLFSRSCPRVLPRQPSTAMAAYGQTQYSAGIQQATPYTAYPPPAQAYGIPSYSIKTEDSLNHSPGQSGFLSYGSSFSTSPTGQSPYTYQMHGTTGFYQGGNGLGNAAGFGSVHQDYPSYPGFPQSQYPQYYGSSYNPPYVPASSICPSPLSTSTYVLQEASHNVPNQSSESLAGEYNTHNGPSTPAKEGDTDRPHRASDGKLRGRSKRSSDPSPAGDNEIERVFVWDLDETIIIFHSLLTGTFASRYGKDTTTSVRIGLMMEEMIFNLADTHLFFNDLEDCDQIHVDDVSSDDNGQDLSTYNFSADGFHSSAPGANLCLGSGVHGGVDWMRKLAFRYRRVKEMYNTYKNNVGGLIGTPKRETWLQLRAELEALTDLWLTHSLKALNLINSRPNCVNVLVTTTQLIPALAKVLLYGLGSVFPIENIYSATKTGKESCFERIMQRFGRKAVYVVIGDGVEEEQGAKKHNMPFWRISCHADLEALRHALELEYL
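Eya2 protein (added as 0.2 uM solution) was preincubated with compound for 10 min at ambient temperature in 50 mM HEPES pH 7.5, 50 mM NaCl, 5 uM MgCl2, 0.05% BSA, 1 mM DTT. OMFP (added at 50 uM) then reacted 10 min; fluorescence read at 485/525 nm.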
mIDH1 inhibitor – human IDH1 R132H inhibition. IDH1-R132H enzyme, NADPH consumption, diaphorase/resazurin fluorescence. Potency, µM (doses to about 76.6 µM), for inactives: at the highest dose activity change, negative = inhibition, most hits filed as inhibitors. hit rate 0.093% among 390,000; also: potency is read from the fitted curve at half-maximal effect; nearly all actives have a fitted effect of over 65% in size
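IDH1-R132H (0.5 ug/mL dispensed) in pH 7.5 Tris buffer was preincubated 30 min with compound, then given a substrate mix of 0.016 mM NADPH and 2 mM alpha-KG for 80 min at room temperature; remaining NADPH was read by diaphorase/resazurin fluorescence.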
Starred values were filed as active, the others as inactive; ? = inconclusive; . = no result given; ! = a repeat was not active; [ ] = another dose, or the depositor's remark. Rows were chosen to be rich in hits. Some 1.5% of all compounds tested hit in one or more screens of this group. Unless noted, calls follow the shape of the dose curve; as a rule, active = well fitted curve in the direction sought with a large enough effect; inconclusive = small, poorly fitted or top-dose-only effect, or another doubt; inactive = no such curve, though single readings can be large; an effect the other way counts as inactive or inconclusive. % is scaled to controls: 0 for no effect and ±100 for the full control effect.

SMILES | TrxR1 inh | Coupling enz | TrxR1 substrate | Eya2 inh | mIDH1 inhibitor
N#CC1=C(N)SC(N)=C(C#N)C1c1cccc(O)c1 | ? | -32* | -3% | 21% | -5%
CC[C@H](C)[C@H](NC(=O)[C@H](CC(C)C)NC(=O)[C@@H](N)CO)C(=O)NCC(=O)N[C@@H](CCCCN)C(=O)N[C@H](C(=O)O)C(C)C | . | 1 | . | . | .
O=C(c1ccc(Nc2nc3ccccc3n3nnnc23)cc1)N1CCN(c2cccc(C(F)(F)F)c2)CC1 | 71µM* | . | 25% | . | -14%
CN1CCc2ccc3c4c2[C@]1(C)Cc1cccc(c1-4)OCO3 | . | -18 | . | . | .
COc1ccc(CN2CCNC(=O)C2CC(=O)NCc2cc(C)n(C)n2)c(F)c1 (centres undefined) | 40µM* | -8 | 1% | 3% | 9%
O=C(COc1ccccc1C(=O)Nc1ccccc1F)Nc1ccc(Br)cc1 | 9% | . | 2% | . | .
CNc1nc(N2CCCN(C)CC2)nc2cc(OC)c(OC)cc12 | 11% | . | 24% | . | .
CCOC(=O)c1c(N2C(=O)C3C4C=CC(O4)C3C2=O)sc2c1CCCC2 (centres undefined) | 13µM* | 2 | -2% | . | 4%
O=C1C2C3C=CC(C3=C3CCCCC3)C2C(=O)N1c1ccccc1 (centres undefined) | 20µM* | 3 | 4% | ? | -1%
O=C1NCC2=C1C(c1ccccc1)Nc1ccccc1N2 (centres undefined) | -4% | -41* | -7% | 14% | 7%
COc1ccccc1/C=c1/[nH]c(=O)/c(=C\c2ccccc2OC)[nH]c1=O | 14% | . | -1% | . | .
CCOc1ccc(C(NC(=O)/C=C/c2ccco2)c2ccc(OC)c(OC)c2)cc1 (centres undefined) | 35µM* | 1 | 1% | 5% | -6%
Cc1ccc(NC(=O)CN(C)Cc2c(O)ccc3ccccc23)cc1 | 14µM* | -3 | 9% | -5% | 9%
CCOC(=O)c1c(-c2ccc(C)o2)csc1NC(=S)NC(=O)N(C)C | 11µM* | 1 | -2% | 0% | 5%
CC(=O)OCC1OC(C#CCC2CCCCC2)C=CC1OC(C)=O (centres undefined) | . | 3 | . | . | .
O=C(NCCO)c1ccc2nc(-c3ccco3)c(-c3ccco3)nc2c1 | 8.9µM* | -47* | -3% | 4% | 13%
COc1cc(N(C)C)cc(CN(C)CCc2ccc([N+](=O)[O-])cc2)c1O | . | -54* | . | . | .
CC(C)(C)OC(=O)NC(Cc1ccccc1)C(O)c1ccco1 (centres undefined) | -18% | 0 | -1% | . | .
CCNC(=O)/C(C#N)=C/c1c(N2CCN(C)CC2)nc2c(C)cccn2c1=O | 7%[57.1 µM] | -1 | 15% | 9% | 2%
COc1cc2nc(N3CCOCC3)nc(NC3CC3)c2cc1OC | -9% | . | 196% | . | .
Cc1ccc(S(=O)(=O)/N=C2\C(=O)c3ccccc3C([O-])=C2n2cc[n+](CCC(C)C)c2)cc1 | 10%[57.1 µM] | -52* | -6% | -25% | 5%
CC(C)CN(CCCNC(=O)CN1C(=O)COc2ccc(S(=O)(=O)N3CCCCCC3)cc21)CC(C)C | 56µM*! | . | 5% | -1% | 0%
O=C(Nc1ccccc1)c1ccc(-c2ccc([N+](=O)[O-])cc2)o1 | ? | -1 | 10%[57.1 µM] | 1% | 4%
O=Cc1cccc(OC(=O)/C=C/c2ccco2)c1 | 32µM* | 1 | -3% | 1% | -5%
NC(=O)[C@@H]1CCCN1C(=O)C(Cc1cnc[nH]1)NC(=O)C1CCC(=O)N1 (some centres undefined) | . | 3 | . | . | .
SMILES | TrxR1 inh | Coupling enz | TrxR1 substrate | Eya2 inh | mIDH1 inhibitor
O=C(Nc1ccccc1C(=O)O)c1ccc2ccccc2n1 | 9%[57.1 µM] | -40* | -12% | -7% | 28%
COC(=O)C/C=C\[C@@H](C)[C@@H](/C=N\OC[C@@H]1O[C@H](c2ccccc2)C=C[C@@H]1Oc1ccc(OC)cc1)NS(=O)(=O)c1ccc(C)cc1 | . | -1 | . | . | .
CC(C)Oc1ccc(C(=O)CCN2CCCCC2)cc1 | ? | 4 | 4% | -3% | 7%
CCOc1ccc(C(=O)NC(=S)Nc2ncccc2C)cc1[N+](=O)[O-] | 5% | 1 | -2% | -5% | 1%
COc1ccc(CN2CCNC(=O)C2CC(=O)N2CCCCO2)c(OC)c1 (centres undefined) | 12% | -6 | 8%[57.1 µM] | -2% | 1%
Cc1[nH]c2ccccc2c1[C@H]1[C@@H](CC#N)C1(C)C | 9% | -46* | -2% | -22% | 13%
CC(C)C[C@@H](CN1CCCC1CN1C(=S)NC[C@@H]1Cc1ccc(O)cc1)N1C[C@H](Cc2ccc(O)cc2)N(CC2CCCCC2)C1=S (some centres undefined) | -3% | . | -9% | . | -9%
O=S(=O)(Nc1cccc2cccnc12)c1ccccc1Br | -18% | . | 1% | . | .
COC(=O)c1c(S(C)(=O)=O)nc(-c2ccccc2)[nH]c1=O | 40µM* | 5 | -1% | 5% | 6%
Cc1nnc(NC(=O)c2nc(SCc3ccccc3F)ncc2Cl)s1 | 10% | . | -4% | . | 7%
CCOc1cc(C2C(C#N)=C(N)SC(N)=C2C#N)ccc1OCCN1CCOCC1 | ? | -25 | 5% | -3% | -2%
CCOC(=O)c1cc(C(C)=O)c(=O)[nH]c1C | 8% | 4 | -1% | 7% | -6%
CC1(C)CC(=O)c2sc(NC(=O)CCS(=O)(=O)c3ccccc3)nc2C1 | 6%[57.1 µM] | 0 | 7%[57.1 µM] | 9% | -4%
C[C@H]([C@H](C)N1CC(=O)NC(=O)C1)N1CC(=O)NC(=O)C1 | . | 1 | . | . | .
Cc1[nH]c2ccccc2c1C(c1ccncc1)N1CCC(C)CC1 (centres undefined) | -45% | -6 | -5% | 5% | 0%
COc1cccc(COCCN2CCN(S(=O)(=O)c3ccccc3)CCC2=O)c1 | 6% | 4 | 0% | . | .
O=S(=O)(c1cccc2ccccc12)N1CCN(c2nc(-c3cccs3)nc3ccccc23)CC1 | -10% | . | 3% | . | .
O=C(Cc1ccc([N+](=O)[O-])cc1)c1c(O)cc(O)cc1O | 3.5µM* | 1 | 4% | ? | 4%
CC(=O)c1ccc(OCC(=O)N2CCCC2c2ccc3c(c2)OCCCO3)cc1 (centres undefined) | 14% | . | 9%[57.1 µM] | -5% | 1%
COc1ccc(CCC(=O)NCc2ccco2)cc1 | 11µM* | 0 | 16%[57.1 µM] | -28% | 6%
Cc1cc(C)n2nc3nc(N4CCCCC4)nc(-c4ccco4)c3c2n1 | 10µM* | 4 | 3%[57.1 µM] | 4% | 8%
COC(=O)CCSc1cc(NCCCOC(C)=O)c([N+](=O)[O-])c2nonc12 | 3.2µM* | . | -15% | . | .
COc1cnc(-c2ccccn2)[nH]c1=O | 1%[57.1 µM] | -64* | 3%[57.1 µM] | -28% | -5%
COc1ccc(NC(=O)c2cc(S(=O)(=O)N3CCCCC3)ccc2N2CCCCC2)cn1 | 11% | -35* | -3% | -19%[15.4 µM] | 5%
NC(=O)C1CCN(C2=C(NS(=O)(=O)c3ccccc3)C(=O)c3ccccc3C2=O)CC1 | 14% | -31* | 1% | 6% | 15%
COc1ccc(Nc2ccccc2N)cc1 | 2%[57.1 µM] | 0 | -2%[57.1 µM] | -15% | 5%
Cc1ccc2cc(CN(CCCN3CCOCC3)C(c3nnnn3Cc3ccco3)C(C)C)c(=O)[nH]c2c1C (centres undefined) | 10µM* | . | -3% | . | -5%
CCCCCCCCCCCCCCOc1ccc(C(=O)O)o1 | . | 9 | . | . | .
